From the supplement of paper PMC5662767 come the findings set out here.

Where a name gives a salt, the structure may show the parent alone.

For this assay, the system named is Drosophila S2 cl14 SmoIP sensor cells. The assay is described as follows: normalized SmoIP GFP fluorescence (untreated unstimulated = 0%, untreated Hh-stimulated = 100%); higher = more Smo activation sensor fluorescence. The settings on record: compound concentration: 2 uM, 24 h.
The mark [1] stands for this setting: stimulation: Hh conditioned medium (+Hh).
[2] abbreviates: stimulation: mock conditioned medium (-Hh).
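Also: flow cytometry read-out as median GFP intensity of gated cells, compounds added 30 min before Hh-conditioned or mock medium, mock-treated cells serving as unstimulated baseline.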

`Cc1ccc(C(=O)Nc2cccc(C(F)(F)F)c2)cc1Nc1nc(-c2cccnc2)nc2c1cnn2C`: the “normalized SmoIP GFP fluorescence” value under setting [1] was 140% and the “normalized SmoIP GFP fluorescence” value under setting [2] is -9.04%.

Take `O=C(O)CCCc1ccccc1` [sodium-phenylbutyrate]: the “normalized SmoIP GFP fluorescence” value under setting [1] worked out at 112% and the “normalized SmoIP GFP fluorescence” value under setting [2] was -2.93%.

On to `CCN(CC)CCCC(C)Nc1nc(C)cc(Nc2ccc3nc(C)cc(N)c3c2)n1` (stereo not given), for which the “normalized SmoIP GFP fluorescence” value by setting is: under setting [1], 112%; under setting [2], -4.53%.

Consider `CC(C)(F)C[C@H](N[C@@H](c1ccc(-c2ccc(S(C)(=O)=O)cc2)cc1)C(F)(F)F)C(=O)NC1(C#N)CC1` [Odanacatib-(MK0822)], for which the “normalized SmoIP GFP fluorescence” value is 110% under setting [1] and -4.25% under setting [2].

For `CCCSc1nc(N[C@@H]2C[C@H]2c2ccc(F)c(F)c2)c2nnn([C@@H]3C[C@H](OCCO)[C@@H](O)[C@H]3O)c2n1` [ticagrelor], the “normalized SmoIP GFP fluorescence” value under setting [1] was determined as 113% and the “normalized SmoIP GFP fluorescence” value under setting [2] is -3.39%.

Consider `CC(C)N(C[C@H]1O[C@@H](n2cnc3c(N)ncnc32)[C@H](O)[C@@H]1O)[C@H]1C[C@@H](CCc2nc3cc(C(C)(C)C)ccc3[nH]2)C1`, for which the “normalized SmoIP GFP fluorescence” value under setting [1] was determined as 124% and the “normalized SmoIP GFP fluorescence” value under setting [2] is -2.59%.

Regarding `CN(C)CCN(Cc1ccccc1)c1ccccn1` [tripelennamine-hydrochloride], the “normalized SmoIP GFP fluorescence” value reads like this: under setting [1], 112%; under setting [2], -3.9%.

As for `O=[N+]([O-])c1ccc2c(c1)S(=O)(=O)C=C2` [stattic], the “normalized SmoIP GFP fluorescence” value reads like this: under setting [1], 116%; under setting [2], -1.74%.

With `C=CC(=O)Nc1cc2c(Nc3ccc(F)c(Cl)c3)ncnc2cc1OCCCN1CCOCC1` [CI-1033(Canertinib)], the “normalized SmoIP GFP fluorescence” value amounted to 109% under setting [1] and 13.8% under setting [2].

As for `CC1(C)Cc2c(-c3ccccc3)c(-c3ccc(Cl)cc3)c(CC(=O)O)n2C1` [licofelone], the “normalized SmoIP GFP fluorescence” value was 121% under setting [1] and -11.2% under setting [2].

With `COC(=O)c1ccc2c(c1)NC(=O)/C2=C(\Nc1ccc(N(C)C(=O)CN2CCN(C)CC2)cc1)c1ccccc1`, the “normalized SmoIP GFP fluorescence” value came out at 108% under setting [1] and 7.92% under setting [2].

With `Cn1nnc2c(C(N)=O)ncn2c1=O` [Methazolastone], the “normalized SmoIP GFP fluorescence” value worked out at 110% under setting [1] and 3.18% under setting [2].

Consider `O=C1NC(=O)C(c2ccccc2[N+](=O)[O-])=C1Nc1ccc(O)c(Cl)c1`, for which the “normalized SmoIP GFP fluorescence” value is, setting by setting: under setting [1], 153%; under setting [2], -16.1%.

`CC(=O)/N=c1/sc(S(N)(=O)=O)nn1C` [methazolamide]: the “normalized SmoIP GFP fluorescence” value runs as follows: under setting [1], 111%; under setting [2], -2.48%.

For `Cc1cc(Nc2nc(N[C@@H](C)c3ccc(F)cc3)c(C#N)cc2F)n[nH]1`, the “normalized SmoIP GFP fluorescence” value was 109% under setting [1] and -9.04% under setting [2].

On to `CCN(CC)CC#CCOC(=O)C(O)(c1ccccc1)C1CCCCC1` (stereo not given) [oxybutynin-chloride], for which the “normalized SmoIP GFP fluorescence” value reads like this: under setting [1], 108%; under setting [2], -1.12%.

For the compound `Cc1c(OCC(F)(F)F)ccnc1C[S+]([O-])c1nc2ccccc2[nH]1` (stereo not given) [Lansoprazole], the “normalized SmoIP GFP fluorescence” value was 104% under setting [1] and -1.13% under setting [2].

`Cc1cccc(-c2[nH]ncc2-c2ccc3ncccc3n2)n1` [repsox]: the “normalized SmoIP GFP fluorescence” value is 109% under setting [1] and -0.378% under setting [2].

Regarding `COC(=O)[C@H](c1ccccc1Cl)N1CCc2sccc2C1` [Clopidogrel-bisulfate], the “normalized SmoIP GFP fluorescence” value runs as follows: under setting [1], 113%; under setting [2], 2.97%.

For the compound `c1ccc2c(CCNc3ccc(Nc4ccncc4)cc3)c[nH]c2c1`, the “normalized SmoIP GFP fluorescence” value under setting [1] amounted to 106% and the “normalized SmoIP GFP fluorescence” value under setting [2] is 10.7%.

On to `COCCCOc1cc(C[C@@H](C[C@H](N)[C@@H](O)C[C@H](C(=O)NCC(C)(C)C(N)=O)C(C)C)C(C)C)ccc1OC` [Aliskiren-hemifumarate], for which the “normalized SmoIP GFP fluorescence” value is, setting by setting: under setting [1], 126%; under setting [2], -8.59%.

Regarding `OCc1ccc(-c2ccc(-c3ccc(CO)s3)o2)s1`, the “normalized SmoIP GFP fluorescence” value under setting [1] was 111% and the “normalized SmoIP GFP fluorescence” value under setting [2] was -2.08%.

As to `CNC(=O)c1ccc(-c2cnc3ncc(Cc4ccc5ncccc5c4)n3n2)cc1F`, the “normalized SmoIP GFP fluorescence” value under setting [1] was 107% and the “normalized SmoIP GFP fluorescence” value under setting [2] was -1.34%.

As for `Cc1c(C(=O)Nc2ccc(N3C[C@@H](C)O[C@@H](C)C3)nc2)cccc1-c1ccc(OC(F)(F)F)cc1`, the “normalized SmoIP GFP fluorescence” value reads like this: under setting [1], 114%; under setting [2], -12.2%.

Turning to `CC1(C)CNc2cc(NC(=O)c3cccnc3NCc3ccncc3)ccc21` [Motesanib-Diphosphate], the “normalized SmoIP GFP fluorescence” value is, setting by setting: under setting [1], 136%; under setting [2], 43.3%.

`O=C1NC(=O)/C(=C/c2ccc(-c3ccc(F)cc3O)o2)S1`: the “normalized SmoIP GFP fluorescence” value reads like this: under setting [1], 99.3%; under setting [2], 0.588%.

Consider `O=c1cc(-c2ccc(O)cc2)oc2cc(O)cc(O)c12` [Apigenin], for which the “normalized SmoIP GFP fluorescence” value reads like this: under setting [1], 140%; under setting [2], -2.19%.

Consider `CCOc1cc2ncc(C#N)c(Nc3ccc(OCc4ccccn4)c(Cl)c3)c2cc1NC(=O)/C=C/CN(C)C` [Neratinib(HKI-272)], for which the “normalized SmoIP GFP fluorescence” value runs as follows: under setting [1], 105%; under setting [2], -15.6%.

For the compound `O=C1NC(=O)/C(=C/c2cccc(C(F)(F)F)c2)S1`, the “normalized SmoIP GFP fluorescence” value was 107% under setting [1] and -9.04% under setting [2].

As to `COc1ccccc1Oc1c(NS(=O)(=O)c2ccc(C(C)(C)C)cc2)nc(-c2ncccn2)nc1OCCO` [bosentan-hydrate], the “normalized SmoIP GFP fluorescence” value by setting is: under setting [1], 109%; under setting [2], -1.63%.

For `CCc1c(O)cc(O)c(C(=O)c2ccc(OCCN3CCOCC3)c(OC)c2)c1CC(=O)N(CCOC)CCOC`, the “normalized SmoIP GFP fluorescence” value reads like this: under setting [1], 121%; under setting [2], -12.4%.

Consider `N#CC1(c2ccc(NC(=O)c3cccnc3NCc3ccncc3)cc2)CCCC1` [Apatinib-YN968D1], for which the “normalized SmoIP GFP fluorescence” value reads like this: under setting [1], 96.7%; under setting [2], -1.34%.

Take `Cc1ccccc1C(=O)Nc1ccc(C(=O)N2CCCC(N(C)C)c3ccccc32)cc1` (stereo not given) [mozavaptan]: the “normalized SmoIP GFP fluorescence” value runs as follows: under setting [1], 105%; under setting [2], -2.08%.

For `COc1ccc(CC(C)NCC(O)c2ccc(O)c(NC=O)c2)cc1` (stereo not given) [formoterol-hemifumarate], the “normalized SmoIP GFP fluorescence” value was 129% under setting [1] and -8.77% under setting [2].

As to `CC(C(O)c1ccc(O)cc1)N1CCC(Cc2ccccc2)CC1` (stereo not given) [ifenprodil-tartrate], the “normalized SmoIP GFP fluorescence” value under setting [1] was 103% and the “normalized SmoIP GFP fluorescence” value under setting [2] was -5.15%.
